# About 410 targets per protein were measured; listed, in parts, are those with the strongest signals and a random draw of the rest.
# B1: a L Fucosidase (Streptosporangium roseum), D2B1P1_STRRD (protein)
# chain: MRRKLLLVPAVGLLVIGSIFATQPVASADTPPVYEPTVESLNSHPVPQWFNDDKFGIFIHWGAYSVPAWGPRGSYAEWYGNYMNAGGSATNAHHKATYGQDFNYDAFLQQWKAEKFDPADWVKLFKDAGAKYFVLTSKHHEGMALWDSKSSGRDSVDLGPGRDLAKELFDAARKDEAKLKAGFYYSLYEWYNPAYTGRPATNPYTGAEIPYTGAPGGGDYVKDYMLPQMRELIDGYDPDIIWCDGQWEKPASYWNTAGVIADYYNKALNSGKEVAVANRCKIQSGNLDSPELDFQTPEYTVKPDIDPVKWESSRGIAHSYGYNQNEPEEDHLTSDQLVDSLVDIVSKNGNLLLDIGPKADGTIPEIQRQRLLDIGAWLKANGEAIYGTTYWNRAEEKGGPDDVRYTAKDATLYATALKWPGEQLTLGADLPVDHSTRITMLGSGARLSWSRDEQGRVVVNTPQEAGKHAYVFKIETPGVRSLLRTSSSLAKEIAPGRTISGELTVTNPGKRHTPATKLSLTVPQGWTATLGAPRVRPLGPGESVKVPISVSAPEGVAPAPYTLGLYQRTGRMGTTTALPLTVNRPNLSLGKPATQKSTGYDAPASRAVDGNTGGDWSAGSTTHTAEPEKQAWWQVDLGASARLDSVDVWNRLDCCADRLKDFWVMASDQPFTTDDLDQARTAPGVTAVHVGEQAGSPSKVKLPEGTRGRYVRIQLASPSNPLSLAEVQVRGSMARPNLSLGKPATQKSTGYDAPASRAVDGNTGGDWSAGSTTHTAEPEKQAWWQVDLGASARLDSVDVWNRLDCCADRLKDFWVMASDQPFTTDDLDQARTAPGVTAVHVGEQAGSPSKVKLPEGTRGRYVRIQLASPSNPLSLAEVQVRLEHHHHHHS
# Key:
# Test in all cases: glycan array binding signal (z-score within array); higher = stronger binding
# Details in all cases: glycan notation: IUPAC condensed, linker removed
# [1] = target: Gal(b1-4)GlcNAc(b1-3)Gal(b1-4)GlcNAc(b1-3)[Gal(b1-4)GlcNAc(b1-3)Gal(b1-4)GlcNAc(b1-6)]GalNAc
# Procedure, shortened: (§1)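 From the Consortium for Functional Glycomics database, 3228 arrays were curated, keeping only those whose protein sequence was available. Binding is given as a within-array Z-score averaged across arrays sharing a protein sequence and across linkers. Negative Z-scores can be read as non-binding.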
# Gal6S(b1-4)Glc = target: Gal6S(b1-4)Glc
# Procedure, shortened: as §1
# [2] = target: GalNAc(a1-3)GalNAc(b1-3)Gal(a1-4)Gal(b1-4)Glc
# Procedure, shortened: as §1
# GalNAc(b1-4)GlcNAc = target: GalNAc(b1-4)GlcNAc
# Procedure, shortened: as §1
# GlcA(b1-3)Gal = target: GlcA(b1-3)Gal
# Procedure, shortened: as §1
# GlcA(b1-6)Gal = target: GlcA(b1-6)Gal
# Procedure, shortened: as §1
# [3] = target: GlcNAc(b1-3)Gal(b1-4)GlcNAc(b1-3)Gal(b1-4)GlcNAc(b1-3)Gal(b1-4)GlcNAc(b1-2)[GlcNAc(b1-3)Gal(b1-4)GlcNAc(b1-3)Gal(b1-4)GlcNAc(b1-3)Gal(b1-4)GlcNAc(b1-6)]Man(a1-6)[GlcNAc(b1-3)Gal(b1-4)GlcNAc(b1-3)Gal(b1-4)GlcNAc(b1-3)Gal(b1-4)GlcNAc(b1-2)Man(a1-3)]Man(b1-4)GlcNAc(b1-4)[Fuc(a1-6)]GlcNAc
# Procedure, shortened: as §1
# [4] = target: GlcNAc(b1-3)Gal(b1-4)GlcNAc(b1-3)Gal(b1-4)GlcNAc(b1-3)Gal(b1-4)GlcNAc(b1-3)Gal(b1-4)GlcNAc(b1-2)Man(a1-3)[GlcNAc(b1-3)Gal(b1-4)GlcNAc(b1-3)Gal(b1-4)GlcNAc(b1-3)Gal(b1-4)GlcNAc(b1-3)Gal(b1-4)GlcNAc(b1-2)Man(a1-6)]Man(b1-4)GlcNAc(b1-4)[Fuc(a1-6)]GlcNAc
# Procedure, shortened: as §1
# Kdn(a2-3)Gal(b1-4)Glc = target: Kdn(a2-3)Gal(b1-4)Glc
# Procedure, shortened: as §1
# [5] = target: Man(a1-2)Man(a1-2)Man(a1-3)Man
# Procedure, shortened: as §1
# [6] = target: Man(a1-2)Man(a1-3)[Man(a1-2)Man(a1-6)]Man(a1-6)[Man(a1-2)Man(a1-2)Man(a1-3)]Man(b1-4)GlcNAc(b1-4)GlcNAc
# Procedure, shortened: as §1
# Man(a1-3)[Man(a1-6)]Man = target: Man(a1-3)[Man(a1-6)]Man
# Procedure, shortened: as §1
# [7] = target: Neu5Ac(a2-3)Gal(b1-3)GlcNAc(b1-6)GalNAc
# Procedure, shortened: as §1
# [8] = target: Neu5Ac(a2-3)Gal(b1-4)GlcNAc(b1-3)Gal(b1-4)GlcNAc(b1-2)Man(a1-3)[Neu5Ac(a2-3)Gal(b1-4)GlcNAc(b1-3)Gal(b1-4)GlcNAc(b1-2)Man(a1-6)]Man(b1-4)GlcNAc(b1-4)GlcNAc
# Procedure, shortened: as §1
# [9] = target: Neu5Ac(a2-3)Gal(b1-4)GlcNAc(b1-6)[Neu5Ac(a2-3)Gal(b1-3)]GalNAc
# Procedure, shortened: as §1
# [10] = target: Neu5Ac(a2-6)Gal(b1-3)GlcNAc(b1-3)[Gal(b1-4)GlcNAc(b1-6)]Gal(b1-4)Glc
# Procedure, shortened: as §1
# Neu5Ac(a2-6)Gal(b1-4)Glc = target: Neu5Ac(a2-6)Gal(b1-4)Glc
# Procedure, shortened: as §1
# [11] = target: Neu5Ac(a2-6)Gal(b1-4)GlcNAc(b1-2)Man(a1-3)Man(b1-4)GlcNAc(b1-4)GlcNAc
# Procedure, shortened: as §1
# [12] = target: Neu5Ac(a2-6)Gal(b1-4)GlcNAc(b1-2)[Neu5Ac(a2-6)Gal(b1-4)GlcNAc(b1-4)]Man(a1-3)[GlcNAc(b1-4)][Neu5Ac(a2-6)Gal(b1-4)GlcNAc(b1-4)Man(a1-6)]Man(b1-4)GlcNAc(b1-4)GlcNAc
# Procedure, shortened: as §1
# [13] = target: Neu5Ac(a2-6)Gal(b1-4)GlcNAc(b1-6)[Gal(b1-3)GlcNAc(b1-3)]Gal(b1-4)Glc
# Procedure, shortened: as §1
# [14] = target: Neu5Ac(a2-6)GalNAc(b1-4)GlcNAc6S
# Procedure, shortened: as §1
# [15] = target: Neu5Ac(a2-8)Neu5Ac(a2-3)Gal(b1-3)GalNAc(b1-4)[Neu5Ac(a2-3)]Gal(b1-4)Glc
# Procedure, shortened: as §1
# [16] = target: Neu5Ac(a2-8)Neu5Ac(a2-3)[GalNAc(b1-4)]Gal(b1-4)Glc
# Procedure, shortened: as §1
# [17] = target: Neu5Ac(a2-8)Neu5Ac(a2-8)Neu5Ac(a2-3)[GalNAc(b1-4)]Gal(b1-4)Glc
# Procedure, shortened: as §1
# [18] = target: Neu5Gc(a2-3)Gal(b1-4)GlcNAc(b1-3)Gal(b1-4)GlcNAc(b1-2)Man(a1-3)[Neu5Gc(a2-3)Gal(b1-4)GlcNAc(b1-3)Gal(b1-4)GlcNAc(b1-2)Man(a1-6)]Man(b1-4)GlcNAc(b1-4)GlcNAc
# Procedure, shortened: as §1
# [19] = target: Neu5Gc(a2-6)Gal(b1-4)GlcNAc
# Procedure, shortened: as §1
# [20] = target: Neu5Gc(a2-8)Neu5Gc(a2-3)Gal(b1-4)GlcNAc(b1-3)Gal(b1-4)GlcNAc
# Procedure, shortened: as §1
# [21] = target: Neu5Gc(b2-6)Gal(b1-4)GlcNAc
# Procedure, shortened: as §1
binder,measurement,setting,value
B1,glycan array binding signal (z-score),[1],-0.245
same,glycan array binding signal (z-score),Gal6S(b1-4)Glc,-0.356
same,glycan array binding signal (z-score),[2],-0.338
same,glycan array binding signal (z-score),GalNAc(b1-4)GlcNAc,-0.528
same,glycan array binding signal (z-score),GlcA(b1-3)Gal,-0.445
same,glycan array binding signal (z-score),GlcA(b1-6)Gal,-0.444
same,glycan array binding signal (z-score),[3],-0.512
same,glycan array binding signal (z-score),[4],1.09
same,glycan array binding signal (z-score),Kdn(a2-3)Gal(b1-4)Glc,-0.16
same,glycan array binding signal (z-score),[5],-0.582
same,glycan array binding signal (z-score),[6],-0.104
same,glycan array binding signal (z-score),Man(a1-3)[Man(a1-6)]Man,0.008
same,glycan array binding signal (z-score),[7],-0.493
same,glycan array binding signal (z-score),[8],0.456
same,glycan array binding signal (z-score),[9],-0.417
same,glycan array binding signal (z-score),[10],-0.585
same,glycan array binding signal (z-score),Neu5Ac(a2-6)Gal(b1-4)Glc,-0.462
same,glycan array binding signal (z-score),[11],-0.533
same,glycan array binding signal (z-score),[12],-0.202
same,glycan array binding signal (z-score),[13],-0.507
same,glycan array binding signal (z-score),[14],-0.481
same,glycan array binding signal (z-score),[15],-0.521
same,glycan array binding signal (z-score),[16],-0.558
same,glycan array binding signal (z-score),[17],-0.388
same,glycan array binding signal (z-score),[18],0.548
same,glycan array binding signal (z-score),[19],-0.317
same,glycan array binding signal (z-score),[20],-0.268
same,glycan array binding signal (z-score),[21],-0.474

# Source: the supplement of paper PMC8728848
